“And” between values parts separate entries of the source, which are not always exact repeats. Identical values can stand only once. The source made the active and inactive calls. Unless noted, no rule for the calls is given here.
Key:
[1] = system: Hepatitis C virus NS3 helicase; experiment: blockers of NS3h binding to ssDNA – biochemical, fluorescence polarization, LOPAC1280 library, primary screen (AID 687035; in the data active = inhibition above about 37%); conditions: Purified HCV NS3 helicase, Cy5-dT15 ssDNA binding fluorescence polarization; stronger effect = higher value; concentration not given here
[2] = compounds altering Cy5-DNA-NS3h complex signal – biochemical, LOPAC1280, artefact control for HCV NS3 helicase inhibitor project (AID 687037); conditions: Cy5-DNA-NS3h complex fluorescence interference counterscreen
[3] = liver-stage malaria parasite load reduction – cell-based, known kinase inhibitor set, luminescence, hepatoma host viability (AID 624392); conditions: Plasmodium liver stage in hepatoma cells, luciferase luminescence, concentration not given here; liver cell % of control: measured here: host liver cell viability; parasite % of control: stronger effect = lower value;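 also: infected cells incubated roughly two days before readout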
[4] = signal quenchers or enhancers, Cy5 substrate/SSB – biochemical, NIH Clinical Collection, E. coli SSB, artefact control for HCV NS3 helicase inhibitor project (AID 743268); conditions: Cy5-oligo bound E. coli SSB, fluorescence interference
[5] = system: Hepatitis C virus NS3 helicase; experiment: blockers of NS3h binding to DNA – biochemical, fluorescence polarization, NIH Clinical Collection, primary screen (AID 743270); conditions: NS3 helicase binding to Cy5-dT15 DNA, stronger effect = higher value, concentration not given here
[6] = target: Single-stranded DNA-binding protein (Escherichia coli (strain K12)) (UniProt P0AGE0); experiment: SSB-ssDNA binding inhibitors – biochemical, fluorescence polarization, NIH Clinical Collection, counter-screen for HCV NS3 helicase inhibitor project (AID 743271; in the data active = inhibition above about 28%); conditions: E. coli SSB-DNA binding, stronger effect = higher value, concentration not given here
[7] = compounds distorting NS3 helicase fluorescence signal – biochemical, NIH Clinical Collection, artefact control for HCV NS3 helicase inhibitor project (AID 743272); conditions: fluorescence interference counterscreen, HCV NS3 helicase assay; stronger effect = lower value;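 also: HCV NS3 helicase with a Cy5 labelled single stranded DNA probe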
[8] = system: Neuropilin-2 / VEGF-C interaction (human); experiment: small molecules blocking Neuropilin-2/VEGF-C interaction – biochemical, microplate binding format, z-score (AID 743281); conditions: microplate NRP2/VEGF-C binding assay

CC(C)ON([C@@H](C(=O)NO)C(C)C)S(=O)(=O)c1ccc(-c2ccccc2)cc1
inhibition [1]: -1% (inactive)
fluorescence ratio (interference) [2]: 0.9 (inactive)

C=CC(=O)Nc1ccc(N(C)c2ccnc(Nc3ccc(N4CCN(C)CC4)cc3)n2)cc1
liver cell % of control [3]: 107%
parasite % of control [3]: 27.8% (inactive)

Cc1ccc2nc(CN(CCN(Cc3nc4ccc(C)cc4[nH]3)Cc3nc4ccc(C)cc4[nH]3)Cc3nc4ccc(C)cc4[nH]3)[nH]c2c1
inhibition [1]: 0% (inactive)
fluorescence ratio (interference) [2]: 1 (inactive)

COCCCC/C(=N/OCCN)c1ccc(C(F)(F)F)cc1
inhibition [1]: -1% (inactive)
fluorescence ratio (interference) [2]: 1 (inactive)

O=C(Nc1ccc(-c2csc(Nc3ccccc3)n2)cc1)c1cccc(C(F)(F)F)c1
liver cell % of control [3]: 99.8%
parasite % of control [3]: 99.4% (inactive)

CO[C@H]1C=CO[C@@]2(C)Oc3c(C)c(O)c4c(O)c(c5c(c4c3C2=O)=NC2(CCN(CC(C)C)CC2)N=5)NC(=O)C(C)=CC=C[C@H](C)[C@H](O)[C@@H](C)[C@@H](O)[C@@H](C)[C@H](OC(C)=O)[C@@H]1C
fluorescence ratio [4]: 0.96 (inactive)
inhibition [5]: -2.77% (inactive)
inhibition [6]: 1.44% (inactive)
fluorescence ratio [7]: 0.96 (inactive)

Cc1ccc(C(=O)Nc2cccc(C(F)(F)F)c2)cc1NC(=O)c1nccnc1N
liver cell % of control [3]: 95%
parasite % of control [3]: 83.1% (inactive)

O=C(Nc1ccc(-c2csc(Nc3ccccc3)n2)cc1)c1cc([N+](=O)[O-])cc(C(F)(F)F)c1
liver cell % of control [3]: 102%
parasite % of control [3]: 102% (inactive)

NC1=NC(=O)C(=Cc2cccc(-c3ccc(S(N)(=O)=O)cc3)c2)S1
liver cell % of control [3]: 98%
parasite % of control [3]: 377% (inactive)

C=CCc1cccc(/C=N\NC(=O)CN2CCN(Cc3ccccc3)CC2)c1O
inhibition [1]: 1% (inactive)
fluorescence ratio (interference) [2]: 0.9 (inactive)

CC(=O)/C(C)=N\O
inhibition [1]: -1% (inactive)
fluorescence ratio (interference) [2]: 1.1 (inactive)

NC1=NC(=O)C(=Cc2ccc(-c3ccc(Cl)cc3)o2)S1
liver cell % of control [3]: 97.6%
parasite % of control [3]: 73.1% (inactive)

COc1ccc(-c2cc(C(=O)Nc3cc(OC)cc(C(=O)Nc4cccc(C(F)(F)F)c4)c3)[nH]n2)cc1
liver cell % of control [3]: 93.9%
parasite % of control [3]: 36.9% (inactive)

CC(C)n1cnc2c(Nc3ccc(C(=O)O)cc3)nc(Cl)nc21
liver cell % of control [3]: 88.9%
parasite % of control [3]: 123% (inactive)

CC(C)n1cnc2c(N(C)c3cccc(Cl)c3)nc(N(CCO)CCO)nc21
liver cell % of control [3]: 93.8%
parasite % of control [3]: 100% (inactive)

O=C1NCCC(=NNc2cccnc2)c2c1[nH]c1ccc(Cl)cc21
liver cell % of control [3]: 99.3%
parasite % of control [3]: 133% (inactive)

CO[C@H]1C=CO[C@@]2(C)Oc3c(C)c(O)c4c(O)c(c(/C=N/N5CCN(C6CCCC6)CC5)c(O)c4c3C2=O)NC(=O)C(C)=CC=C[C@H](C)[C@H](O)[C@@H](C)[C@@H](O)[C@@H](C)[C@H](OC(C)=O)[C@@H]1C
fluorescence ratio [4]: 1.02 (inactive)
inhibition [5]: -3.56% (inactive)
inhibition [6]: 9.91% (inactive)
fluorescence ratio [7]: 1.01 (inactive)

CC(=O)N[C@H]1[C@H]([C@H](O)[C@H](O)CO)OC(C(=O)O)=C[C@@H]1O
inhibition [1]: 2% (inactive)
fluorescence ratio (interference) [2]: 1 (inactive)

Nc1ccc(-c2cnc(N)c(C(=O)c3cccnc3)n2)cn1
liver cell % of control [3]: 97.9%
parasite % of control [3]: 132% (inactive)

Cc1c[nH]c(C=C2C(=O)Nc3ccccc32)c1CCC(=O)O
liver cell % of control [3]: 85.5% and 92.1% and 99.1%
parasite % of control [3]: 58.7% (inactive) and 47.8% (inactive) and 49.4% (inactive)

Fc1cccc(/C=N\N=C/c2cccc(F)c2)c1
inhibition [1]: -2% (inactive)
fluorescence ratio (interference) [2]: 1 (inactive)

CCN1CCN(Cc2ccc(NC(=O)c3ccc(C)c(NC(=O)c4cccc5[nH]ccc45)c3)cc2C(F)(F)F)CC1
liver cell % of control [3]: 103%
parasite % of control [3]: 99.7% (inactive)

COc1ccc(CNc2nc(NCc3ccc(OC)cc3)c3ncn(C4CCCC4)c3n2)cc1
liver cell % of control [3]: 90.6%
parasite % of control [3]: 265% (inactive)

CC(C)n1cnc2c(N(C)c3ccccc3)nc(N(CCN(C)C)Cc3ccccc3)nc21
liver cell % of control [3]: 84.5%
parasite % of control [3]: 24.1% (inactive)

Nc1ncnc2c1c(I)cn2[C@@H]1C[C@H](N)[C@@H](O)[C@H]1O
inhibition [1]: -1% (inactive)
fluorescence ratio (interference) [2]: 0.9 (inactive)

Cn1c(C2=C(c3c4n(c5ccccc35)CCC(CN)C4)C(=O)NC2=O)cc2ccccc21 (centres undefined)
liver cell % of control [3]: 41.8% and 77.6% and 88.8%
parasite % of control [3]: 3.36% (inactive) and 70.7% (inactive) and 90.3% (inactive)

Cc1ccc(C(=O)Nc2cccc(C(F)(F)F)c2)cc1NC(=O)c1c[nH]c2cc(C(F)(F)F)ccc2c1=O
liver cell % of control [3]: 97.9%
parasite % of control [3]: 25.1% (inactive)

CC(C)n1cnc2c(N(Cc3ccccc3)c3cccc(Cl)c3)nc(N(CCN(C)C)Cc3ccccc3)nc21
liver cell % of control [3]: 82.6%
parasite % of control [3]: 9.42% (active)

CO/N=C(/C(=O)N[C@@H]1C(=O)N2C(C(=O)O)=C(CSc3nc(=O)c(O)nn3C)CSC12)c1csc(N)n1 (some centres undefined)
inhibition [1]: -2% (inactive)
fluorescence ratio (interference) [2]: 1 (inactive)

COc1cc(C(=O)NC2CCN(C)CC2)ccc1Nc1ncc2c(n1)N(CCc1ccccc1)CCC(=O)N2C
liver cell % of control [3]: 98.4%
parasite % of control [3]: 343% (inactive)

CO[C@H]1C=CO[C@@]2(C)Oc3c(C)c(O)c4c(O)c(c5c(c4c3C2=O)NC2(CCN(CC(C)C)CC2)N=5)=NC(=O)/C(C)=C\C=C[C@H](C)[C@H](O)[C@@H](C)[C@@H](O)[C@@H](C)[C@H](OC(C)=O)[C@@H]1C
outcome [8]: inactive

CN(C)c1nc2c(Br)c(Br)c(Br)c(Br)c2[nH]1
inhibition [1]: 1% (inactive)
fluorescence ratio (interference) [2]: 1 (inactive)

CCN1CCN(Cc2ccc(NC(=O)c3cc(NC(=O)N4CCNC4=O)cc(OC)c3)cc2C(F)(F)F)CC1
liver cell % of control [3]: 96.3%
parasite % of control [3]: 12.4% (active)

Source: PubChem BioAssay
